The text below walks through data of PubChem BioAssay (NCI).

Values joined by “and” are separate entries in the source; they are usually repeats but may differ in a detail not shown here. Equal entries are not always repeated. This is part of a sample that, as a whole, favours compounds with a hit. Of some 83,000 tested, about 20% had one in any assay.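 In brief: 96-well plates, 48 h treatment, single concentration, percent growth endpoint.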 Active and inactive are the calls of the source. The calls were made as follows: active = growth percent below 10; inactive = the rest.

The test system of this assay is CAKI-1 renal. The assay is described as follows: NCI-60 one-dose screen, 48 h (100 = growth as untreated, 0 = no growth, -100 = all killed). As to conditions: 10 µM unless noted.
Take `CC1CCCC(=O)O1` (configuration not stated): the growth is 95.7% (inactive) and 102% (inactive).
Consider `Cc1ccc(S(=O)(=O)NCN2C(=O)c3ccccc3C2=O)cc1`, for which the growth was 95.1% (inactive).
As for `O=C(N/N=C/c1cccc2ccccc12)C1CC1`, the growth was 108% (inactive) and 90% (inactive).
In the case of `CN(C)CCCNC1=C(Cl)C(=O)c2ccccc2C1=O`, the growth is 91.3% (inactive) and 104% (inactive).
Consider `COc1ccc2nc(Cl)cc(C)c2c1`, for which the growth is 85.6% (inactive).
For the molecule `CN(C)c1ccc(C(=C2C=CC(=[N+](C)C)C=C2)c2ccccc2Cl)cc1`, the growth was -16.7% (active).
For the molecule `OCc1ccccn1`, the growth was 101% (inactive).
Regarding `Nc1ccccc1SC1CC(=O)N(c2cccc3ccccc23)C1=O` (configuration not stated), the growth was 79.7% (inactive).
Regarding `CC(=O)Nc1cccc2c1CCCC2`, the growth is 95.1% (inactive).
Turning to `CCN1CCN(CCNc2nccc(-c3c(-c4cccc(O)c4)nc4sccn34)n2)S1(=O)=O`, the growth is 44.2% (inactive) and 34% (inactive).
`NC(=O)c1ccccc1OCC(O)CO` (configuration not stated): the growth is 97.5% (inactive).
For the molecule `Nc1ccccc1Nc1ccccc1`, the growth is 73.3% (inactive).
For the molecule `N/C(=N\N=C\c1ccc2c(c1)OCO2)N/N=C\c1ccc2c(c1)OCO2`, the growth is 99% (inactive) and 103% (inactive).
Turning to `N#C/C(=C/c1c(O)ccc2ccccc12)C(N)=O`, the growth was 84% (inactive).
For the molecule `Oc1ccc(/C=C/c2ccccc2)cc1`, the growth is 6.76% (active).
Take `COc1ccc2ccccc2c1/C=N/N1CCCCC1`: the growth is 85.7% (inactive).
As to `O=C(Nc1cccc(-n2ccc3c(NC(=O)c4ccccc4)nccc32)c1)c1ccc(Cl)c(C(F)(F)F)c1`, the growth is -66.7% (active) and 42.8% (inactive).
